Several values for one entry are separate records, joined by “and”; a condition that tells them apart may be missing. Equal values may be shown once. About 1,500 (2.5%) of roughly 59,000 compounds were called active. Another 10% or so got no clear call; they are omitted. Calls come from the whole dose curve; as a rule, active = well fitted inhibition curve with a large enough effect; inconclusive = small, poorly fitted or top-dose-only effect; inactive = flat fitted curve, though single readings scatter. Only a selection was taken, and actives are over-represented in it overall. Some structures have more than one record in an assay (separate samples or runs), and their calls can disagree.
target: N-terminal Xaa-Pro-Lys N-methyltransferase 1 (Homo sapiens) (UniProt Q9BV86); assay: Primary qHTS for Inhibitors of N-terminal methyltransferase 1 (NTMT1): MTaseGlo Assay; conditions: NTMT1 MTase-Glo SAH luminescence, purified enzyme; series mostly up to 114 µM; activity change, negative = inhibition: at the top concentration; note: nearly all actives have a fitted effect of over 65% in size;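 for activity change, negative = inhibition: plate controls were DMSO vehicle for no effect and no enzyme for full effect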
Sequence (Q9BV86 whole entry, looked up): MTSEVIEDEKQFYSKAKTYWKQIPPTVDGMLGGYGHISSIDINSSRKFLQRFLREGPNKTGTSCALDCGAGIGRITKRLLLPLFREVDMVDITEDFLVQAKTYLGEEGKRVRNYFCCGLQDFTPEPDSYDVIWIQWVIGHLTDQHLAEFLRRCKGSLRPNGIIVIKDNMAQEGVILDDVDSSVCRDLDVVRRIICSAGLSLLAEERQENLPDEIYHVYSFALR
From the text: Assay Submitter (PI): Rong Huang Ph.D.
Purdue University, West Lafayette, IN 47907
The N-terminal methytransferase 1 is the first methyltransferase that methylates protein alpha-N-amines and plays an important role in regulating cell mitosis, chromatin interactions and DNA repair. It is observed to be over-expressed in various cancer patient tissues like malignant melanoma and colorectal cancer tissues. Knockdown of NTMT1 in cancer cells causes cell mitotic defects and enhances sensitivity to DNA damaging chemotherapeutics. […] These critical cellular processes in which NTMT1 is implicated, coupled with emerging links to cellular dysfunction, strengthen the inference that NTMT1 is a compelling novel anticancer target. Progress have been made in understanding the molecular properties of NTMT1 and the biological consequences of protein alpha-N-terminal methylation, but there are no specific small molecule probes available for NTMT1 to fully characterize its MTase activity. To address this unmet need, a panel of assay is created and established to enable quantitative high-throughput screening (qHTS) for novel, potent, and selective small molecule NTMT1 inhibitors. Two orthogonal qHTS that use different reagents (ThioGlo vs. MTaseGlo) are developed for primary robotic screening against the NCATS chemical library of more than 400,000 small molecules. Identified inhibitors are reacquired, validated, and further characterized.
MTaseGlo Assay is a luminescence screen that measure the activity of methyltransferases based on the reaction product S-adenosyl homocysteine (SAH). The substrate SAM is converted to SAH upon enzyme activation. MTase-Glo reagent and detection solution convert SAH to ATP and measure the light from the luciferase reaction.
Materials: NTMT1 enzyme, substrate SPKRIA, control peptide RCC1-6 is provided by the Huang laboratory.
SEQUENCE No. (e.g., 1, 2, 3, etc.); […] (e.g., Cells, Incubation, Reagent, etc.); VALUE; DESCRIPTION
1; Enzyme; 3 uL; Dispense enzyme mixture (final concentrations of 125 nM NTMT1 and 100 uM SAM) into Greiner 1536-well white / solid bottom assay plate (Greiner Bio One, Monroe, NC).
2; Compounds; 23 nL; Compounds and controls were transferred via a Kalypsys Pin Tool (Wako USA) equipped with a 1536-slotted pin array (Wako Automation, Richmond, VA)
3; Incubation; 15 min; Incubate at room temperature
4; Substrate; 1 uL; Dispense 1 uL of substrate at final concentration of 1 uM. Buffer solution was dispensed in control wells. The assay plate was covered with metal lids.
5; Incubation; 30 min; Incubate at room temperature, protected from lights.
6; Reagent; 1 uL; Dispensed 5x MTase-Glo detection reagent (R) into the assay plate. The plate was covered with metal lids.
7; Incubation; 30 min; Incubate the assay plates at room temperature in the dark to allow for SAH to be converted to ADP.
8; Reagent; 5 uL; Dispense 5 uL of 1x MTase-Glo Detection Solution (R) to allow for ADP to be converted to ATP which was then detected with a luciferase reaction.
9; Centrifuge; 15 sec; Centrifuge the assay plate for 15 seconds at 1000 RPM.
10; Incubation; 30 min; Assay plates were incubation at room temperature in the dark.
11; Detection; Luminescence; Plates were read on ViewLux detector (PerkinElmer). Data were normalized to no-enzyme (0% activity) and no-inhibitor (DMSO; 100%) controls, and the resulting percent inhibition data were fitted to a 4-parameter Hill equation using GraphPad Prism.
Potency is the fitted concentration of half-maximal effect.

| Structure (SMILES) | activity change, negative = inhibition | Potency |
| --- | --- | --- |
| Cc1cc(C)n2ncc(C(=O)N3CCCC3)c2n1 | 15.8% (inactive) |  |
| O=C(OCC#CCSc1nnc(-c2ccco2)o1)c1ccc(F)cc1 | -0.0729% (inactive) |  |
| Cc1ccc(Nc2c(-c3ccc(C)s3)nc3ccccn23)cc1 | 0.942% (inactive) |  |
| O=C(CSc1ncc(CO)n1Cc1ccc(Cl)cc1)NCc1ccc(F)cc1 | -15.8% (inactive) |  |
| CCOc1ccc(CCNC(=O)c2cc3sccc3n2CCN2CCOCC2)cc1OCC | -2.87% (inactive) |  |
| NC(=O)C1CCN(c2nc(-c3cccc(F)c3)cs2)CC1 | -0.0933% (inactive) |  |
| COc1ccc(C2=Nn3c(nnc3-c3ccccc3F)SC2)cc1OC | 8.76% (inactive) |  |
| Cc1ccc(C)c(N2CCN(CCCNC(=O)Nc3ccc(Cl)cc3)CC2)c1 | -18.2% (inactive) |  |
| O=C(Nc1ccc([S+](=O)([O-])Nc2nccs2)cc1)c1ccn[nH]1 | 0.211% [at 57.5 µM] (inactive) |  |
| O=C(Nc1ccc(Cl)c(Cl)c1)Nc1nnc(C2CCCCC2)s1 | 4.94% (inactive) |  |
| Cc1cc(C)n2ncc(C(=O)Nc3cccc(C#N)c3)c2n1 | 2.61% [at 29.8 µM] (inactive) |  |
| O=C(CSc1ncc(CO)n1Cc1ccc(F)cc1)NCc1ccco1 | -0.0712% (inactive) |  |
| O=C(Nc1ccc(S(=O)(=O)Nc2nccs2)cc1)C1CC(OCc2ccccc2)C1 (configuration not stated) | 3.69% (inactive) |  |
| CC(C)(C)C1CCc2c(sc(NC(=O)c3ccccc3F)c2C(=O)N2CCCCC2)C1 (configuration not stated) | -4.14% (inactive) |  |
| O=c1c2ccccc2nc2sc(Nc3ccc(Oc4ccccc4)cc3)nn12 | 6.69% (inactive) |  |
| CCN(CC)CCNC(=O)Cn1ncc2c3ccccc3n(Cc3ccccc3C)c2c1=O |  | 89.1 µM (active) |
| O=C(Nc1ccc(Cl)c(Cl)c1)Nc1nnc(N2CCNCC2)s1 |  | 50.1 µM (active) |
| Cc1cc(C)n2ncc(C(=O)Nc3ccc(C)c(C)c3)c2n1 | 21.6% (inactive) |  |
| Oc1ccccc1-c1nc2ccc(Cl)cn2c1Nc1ccc2c(c1)OCCO2 | 8.59% (inactive) |  |
| Cc1c(C)n(Cc2ccc(Cl)cc2)c2ccc(C(=O)N3CCN(c4ccccc4F)CC3)cc12 | 13% (inactive) |  |
| CCC(C(=O)Nc1cccc(Cl)c1C)n1nc(-c2ccc(C)cc2)ccc1=O (configuration not stated) |  | 79.4 µM (active) |
| CN1CCOc2cc(S(=O)(=O)N3CCN(S(=O)(=O)c4c(F)cccc4F)CC3)cnc21 | 15.4% (inactive) |  |
| COC(=O)c1ccccc1NC(=O)c1ccc(C#N)cc1 | -1.32% (inactive) |  |
| COc1ccc(C(=O)N(Cc2ccccc2)Cc2ccc(OC)c(COc3ccc(NC(C)=O)cc3)c2)c(O)c1 | -0.368% (inactive) |  |

| Structure (SMILES) | activity change, negative = inhibition | Potency |
| --- | --- | --- |
| CC(C)=CCC[C@](C)(O[C@@H]1O[C@H](CO[C@@H]2O[C@H](CO)[C@@H](O)[C@H](O)[C@H]2O)[C@@H](O)[C@H](O)[C@H]1O)[C@H]1CC[C@]2(C)[C@@H]1[C@H](O)C[C@@H]1[C@@]3(C)CC[C@H](O[C@@H]4O[C@H](CO)[C@@H](O)[C@H](O)[C@H]4O[C@@H]4O[C@H](CO)[C@@H](O)[C@H](O)[C@H]4O)C(C)(C)[C@@H]3CC[C@]12C | -4.41% [at 57.5 µM] (inactive) |  |
| O=C(OC/C=C/CSc1nnc(-c2cccc3ccccc23)o1)c1ccc(F)cc1 | 10.4% (inactive) |  |
| O=C(Nc1ncc(Cc2ccc(C(F)(F)F)cc2)s1)c1ccc(-c2ccc([N+](=O)[O-])cc2)o1 | 18.1% (inactive) |  |
| N#Cc1ccc(N[S+](=O)([O-])c2ccc(Nc3nc(-c4ccccc4)cs3)cc2)cc1 | -3.5% (inactive) |  |
| Cc1ccc(OCCn2c(CCNC(=O)Cc3cccc4ccccc34)nc3ccccc32)cc1 | -12.6% (inactive) |  |
| Cc1ccc(C(=O)Nc2cccc(C(F)(F)F)c2)cc1Nc1nc(-c2cccnc2)nc2c1cnn2C |  | inactive and 21.5 µM (active) |
| COC(=O)c1ccc(NC(=O)c2cc(-c3ccc(C)c(C)c3)nc3ccccc23)cc1 | 4.26% (inactive) |  |
| Cc1ccc(C)c(NC(=O)Cn2ccn(-c3ccc(F)cc3)c(=O)c2=O)c1 | -3.87% (inactive) |  |
| Cc1cc(C(=O)Nc2cccc(C(F)(F)F)c2)c2c(C)nn(-c3cccc(F)c3)c2n1 | -2.97% (inactive) |  |
| CCOc1cc(C(C)(C)C)ccc1C1=N[C@@](C)(c2ccc(Cl)cc2)[C@@](C)(c2ccc(Cl)cc2)N1C(=O)N1CCN(CC(=O)N2CCOCC2)CC1 | 23.9% [at 57.5 µM] (inactive) |  |
| Cc1cc(Nc2cccc(C(F)(F)F)c2)nc2ccc(NC(=O)c3ccc(=O)[nH]c3)cc12 | 0.753% (inactive) |  |
| O=S(=O)(NC1CCN(S(=O)(=O)c2ccc3c(c2)OCCO3)CC1)c1c(F)cccc1F | 0.994% (inactive) |  |
| COc1cccc(C2c3c(ncn(-c4cccc(Br)c4)c3=N)Oc3ccc4ccccc4c32)c1 (configuration not stated) | 6.03% (inactive) |  |
| CNc1oc(-c2ccc(-c3ccccc3)cc2)nc1C#N | -2.96% (inactive) |  |
| CCOc1ccc(NC(=O)c2c(NC(=O)Cc3ccccc3)sc3c2CCCCC3)cc1 |  | 44.7 µM (active) |
| O=S1(=O)N=C(Oc2cccc(Br)c2)c2ccccc21 | -6.08% (inactive) |  |
| N#Cc1ccccc1CNc1nc2ncc(Br)cc2[nH]1 | 11.6% (inactive) |  |
| CC(C)C(=O)Nc1nc2c(s1)CC(C(C)(C)C)CC2 (configuration not stated) |  | 79.4 µM (active) |
| O=C(Nc1nc2c(s1)CCCC2)c1ccccc1F |  | 35.5 µM (active) |
| Oc1c(Cl)cc(Cl)c(Cl)c1Cc1c(O)c(Cl)cc(Cl)c1Cl |  | 31.6 µM (active) |
| CC(C)c1ccccc1SC1=NS(=O)(=O)c2ccccc21 | -1.75% (inactive) |  |
| O=C(NCc1ccc(Cl)c(Cl)c1)Nc1nnc(-c2ccncc2)s1 | -20.2% (inactive) |  |
| O=[S+]([O-])(c1ccc(OC(F)(F)F)cc1)N1CCN([S+](=O)([O-])c2ccc3c(c2)OCCO3)CC1 | -8.07% (inactive) |  |

— PubChem BioAssay AID1645870 (National Center for Advancing Translational Sciences (NCATS), 2021)
